From PubChem BioAssay AID1159580 (chemical genetic matrix, 2015)
The campaign covered roughly 5,500 compounds. About 2,000 (36%) were called active. Inconclusive results (about 18%) are left out. No stated cut-off is given here; in the data, active means normalized growth mostly below about 0.91 (no sharp cut-off); inconclusive means no clear call, values can overlap the other calls; inactive means mostly above about 0.92. This is one part of the list.

Assay: chemical genetic growth profiling, strain panel (AID 1159580);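 further: tested at 20 µM; growth read once vehicle control cultures reached saturation at 30 °C; 1 = growth at the plate median or of vehicle wells; lower values mean less growth of the strain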
Conditions: growth OD

Measured: normalized growth

Cc1c(C)c(C)c(S(=O)(=O)Nc2ccccc2N)c(C)c1C
inactive: S. cerevisiae deletion strains, locus YAL013W, strain DEP1, hits give low values 1.01 | S. cerevisiae deletion strains, locus YBR229C, strain ROT2, hits give low values 0.993 | S. cerevisiae deletion strains, locus YDL101C, strain DUN1, hits give low values 1.04 | S. cerevisiae deletion strains, locus YDR150W, strain NUM1, hits give low values 1.02 | S. cerevisiae deletion strains, locus YEL061C, strain CIN8, hits give low values 0.959 | S. cerevisiae deletion strains, locus YGR078C, strain PAC10, hits give low values 1.01 | S. cerevisiae deletion strains, locus YHR030C, strain SLT2, hits give low values 1.01 | S. cerevisiae deletion strains, locus YHR087W, strain rtc3, hits give low values 0.989 | S. cerevisiae deletion strains, locus YJR043C, strain POL32, hits give low values 1.03 | S. cerevisiae deletion strains, locus YJR075W, strain HOC1, hits give low values 1.01 | S. cerevisiae deletion strains, locus YKL190W, strain CNB1, hits give low values 0.994 | S. cerevisiae deletion strains, locus YLR039C, strain RIC1, hits give low values 0.988 | S. cerevisiae deletion strains, locus YLR058C, strain SHM2 (second series), hits give low values 0.975 | S. cerevisiae deletion strains, locus YLR085C, strain ARP6, hits give low values 0.988 | S. cerevisiae deletion strains, locus YLR262C, strain YPT6, hits give low values 0.981 | S. cerevisiae deletion strains, locus YML094W, strain GIM5, hits give low values 1 | S. cerevisiae deletion strains, locus YMR219W, strain ESC1, hits give low values 0.999 | S. cerevisiae deletion strains, locus YMR263W, strain SAP30, hits give low values 1.01 | S. cerevisiae deletion strains, locus YNL128W, strain TEP1, hits give low values 0.978 | S. cerevisiae deletion strains, locus YNL153C, strain GIM3, hits give low values 1.04 | S. cerevisiae deletion strains, locus YNL298W, strain CLA4 (second series), hits give low values 0.982 | S. cerevisiae deletion strains, locus YNL322C, strain KRE1, hits give low values 0.996 | S. cerevisiae deletion strains, locus YNR030W, strain Alg12, hits give low values 0.966 | S. cerevisiae deletion strains, locus YOL006C, strain TOP1, hits give low values 1.02 | S. cerevisiae deletion strains, locus YPL055C, strain LGE1, hits give low values 0.991 | S. cerevisiae deletion strains, locus YPL241C, strain CIN2, hits give low values 0.974 | S. cerevisiae deletion strains, locus YPR135W, strain CTF4, hits give low values 1.06 | S. cerevisiae strains, strain wild type, hits give low values 0.975
